Hits are enriched below; roughly 10% of the tested compounds scored in any of these assays.
Lmaj promast = inhibitors of Leishmania major promastigote growth | Leishmania major promastigotes, resazurin fluorescence viability | inhibition, % at 10 µM | 9% of 200,000 active; in the data active means inhibition above about 50%;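 further: promastigotes grown with compound for 44 hours at 28 °C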
p97 ATPase inh = blocks human p97 ATPase activity. P55072. recombinant p97 ATPase, Kinase-Glo ATP luminescence, 3 h. inhibition, % at 8 µM. 0.42% of 220,000 active; in the data active means inhibition above about 15%;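 further: 0% = DMSO vehicle and 100% = wells lacking enzyme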
INS promoter inh = TRM-6 insulin promoter activity inhibition; inhibition, % at 2 µM; 0.9% of 130,000 active; TRM-6 cells (human fetal islet line), insulin promoter-eGFP reporter, imaging; reporter expression induced with tamoxifen; AID 1273;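 active means inhibition above the mean plus 3 SD, with well images judged a real hit on visual review, cut at about 60% in these data, passing the limit was not always enough; inconclusive means inhibition over the cutoff but images rejected on review; inactive means inhibition not above the cutoff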
ROMK mod = human ROMK K+ channel modulation, primary screen; AID 1918; 2% of 130,000 active; Tet-inducible ROMK, thallium flux fluorescence; actives lie on both sides; B-score at 10 µM;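 active means signal ratio slope over the read window, or its plate-corrected B-score, at least 3 SD from the plate mean, either direction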;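 further: B-score of the F/F0 ratio slope over 7 to 12 s after thallium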
HCT116 bCat-KO = beta-catenin-lacking colon tumor cell growth suppression. viability, % at 10 µM. 1.5% of 140,000 active. HCT116 beta-catenin knockout viability, CellTiter-Glo, 60 h; stronger effect = lower value. AID 818;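 active means viability at or under a set limit, the compound median less 4 SD, cut at about 6% in these data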;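 further: 0% = Hyamine 1622 control at 20 µM and 100% = untreated cell control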
PTEN del growth = PTEN-deleted cell growth suppression | HCT116 PTEN-null viability, CellTiter-Glo, 60 h; stronger effect = lower value | viability, % at 10 µM | 1.2% of 140,000 active | AID 827;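 active means viability at or below a set limit, 4 SD under the median of all tested compounds, cut at about 3.7% in these data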;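 further: PTEN knockout HCT116 line with beta catenin targeted HCT116 as companion control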
ROMK hit retest = retested hit modulating human ROMK potassium channel. shares compounds with ROMK mod. ROMK thallium flux, fluorescence ratio; stronger effect = lower value. normalized thallium flux (F/F0 slope) at 10 µM. 54% of 3,000 active. AID 1917;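 active means Flux at 10 µM at least 3 SD below or above vehicle control mean in one or both replicates; inconclusive means no clear call, values can overlap the other calls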
Starred values were filed as active, the others as inactive; ? = inconclusive; . = no result given.

SMILES	Lmaj promast	p97 ATPase inh	INS promoter inh	ROMK mod	HCT116 bCat-KO	PTEN del growth	ROMK hit retest
CC(C)C(=O)NC(c1cccs1)c1cc([N+](=O)[O-])c2cccnc2c1O (centres undefined)	-7	3	.	.	105	95	.
CCCCC(CC)CNC(=O)CCS(=O)(=O)c1cccc2nonc12 (centres undefined)	-1	0	.	.	93	91	?
Cc1occc1C(=O)Nc1ccc2c(c1)OCCO2	-6	-3	-244	.	83	84	0.077
Cc1nn(Cc2ccccc2)c2c1C(c1ccncc1)C(C#N)=C(N)O2 (centres undefined)	.	.	.	.	93	105	.
O=C(Nc1ccc(Cl)cc1Cl)N1CCN(c2ncccn2)CC1	-5	0	.	-3.8*	.	.	0.074
CC1=NN(C(C#N)c2ccccc2)C(c2ccccc2)C1 (centres undefined)	.	1	.	.	.	.	.
CC(C)(C)[C@H]1C=C(C(=O)Nc2ccccc2)O[C@@H](OCc2ccc(CO)cc2)C1	41	-1	.	.	.	.	.
COc1ccc(/C=N/OCC(=O)Nn2c(C)nc3ccccc3c2=O)cc1	-4	-2	-14	-0.92	97	97	.
CC1CC(C)CN(C(=O)C2CCCN(S(=O)(=O)c3cnc[nH]3)C2)C1 (centres undefined)	.	0	.	-0.35	.	.	.
COc1cc(Cl)c(C)cc1NC(=O)COC(=O)c1cc[n+]([O-])cc1	-5	0	50	.	.	.	.
COc1ccc(OC)c(C2=NOC(C(=O)NCc3ccccn3)C2)c1 (centres undefined)	-2	14	.	.	88	103	0.076
NC(=O)COC(=O)c1ccccc1Oc1ccccc1	-10	5	.	0.16	.	.	.
Cc1ccccc1OC1=NS(=O)(=O)c2ccccc21	-7	1	.	-2.6*	.	.	0.064*
c1ccc(CC2=NCCN2)cc1	-7	-6	-30	3.1*	101	90	0.079
O=C(O)CC1S/C(=N/N=C/C=C/c2ccccc2[N+](=O)[O-])NC1=O (centres undefined)	29	1	-14	.	102	96	.
O=C(O)c1ccc(N/N=C/C2=C(N3CCOCC3)C(=C\c3ccccc3)/CC2)cc1	.	6	.	.	.	.	0.045*
Cc1cc(C(=O)CSc2nc3ccccc3c(=O)[nH]2)c(C)n1CC1CCCO1 (centres undefined)	4	5	.	-1.3	.	.	.
O=C(O)C1CC=CCC1C(=O)Nc1cccnc1 (centres undefined)	-10	5	33	0.33	.	.	.
CCOc1ccccc1NC(=O)NC(=O)N(C)S(=O)(=O)c1ccc(C)cc1	-8	1	-45	0.019	.	.	.
Cc1ccc2nc(Cl)c(/C=N/n3c(C)nnc3C)cc2c1	27	2	.	0.14	.	.	.
COc1ccc(OC)c(-c2nc(CN3CCCCC3c3cccnc3)c(C)o2)c1 (centres undefined)	8	-2	-78	-0.48	.	.	.
O=C(Nc1ccc(S(=O)(=O)Nc2ccc(F)cc2)cc1)c1ccc(CN2CCOCC2)cc1	98*	3	.	-3.4*	.	.	?
O=c1oc2ccccc2cc1-c1nc(-c2cccs2)cs1	-16	0	.	-4.5*	77	69	0.018*
CCC(C)C(=O)N1CCc2cc(-c3csc(N)n3)ccc21 (centres undefined)	0	-3	-50	-0.88	88	92	.
CCOc1ccc(-c2nc(C#N)c(NCc3ccco3)o2)cc1	-11	1	69	0.67*	.	.	0.086
SMILES	Lmaj promast	p97 ATPase inh	INS promoter inh	ROMK mod	HCT116 bCat-KO	PTEN del growth	ROMK hit retest
CCCN(C(=O)CSc1nnnn1C)C1CCS(=O)(=O)C1 (centres undefined)	0	3	.	-0.14	.	.	0.08
N#C/C(=C\c1ccc(C#N)cc1)C(=O)N1CCCC1	-3	2	-9	-5.1*	.	.	0.04*
O=C(NCc1cccs1)C1CCN(c2ccc(S(=O)(=O)N3CCOCC3)cc2Cl)CC1	18	-3	-221	2.9*	12	10	0.081
Cc1ccc(/C=C2/C(=O)ON=C2c2ccccc2)o1	.	-2	.	.	.	.	0.04*
COCCCn1c(N)c(-c2nc3ccccc3n2C)c2nc3ccccc3nc21	37	-2	-46	-4.3*	76	82	0.045*
CC(C)(C)c1ccc(-c2cn(-c3ccc(Br)cc3)c3[n+]2CCCS3)cc1	100*	1	-38	-2.5*	.	.	0.055*
O=C1OCC2=C1C(c1ccc(F)cc1)CC(=O)N2c1ccccc1 (centres undefined)	-7	4	.	3.1*	.	.	0.084

Screening data (PubChem BioAssay)
